Results on 6 compounds are retold here after PubChem BioAssay.

Records with an inconclusive call do not appear. Active and inactive are the calls of the source. Unless noted, no cut-off is given here; in the data, nearly all actives have AC50 up to about 26 µM.

Assay [1] is described as follows: stimulators of nuclear beta-catenin in C2C12, primary screen, imaging, WNT3A-conditioned medium, mouse C2C12, NPC library (AID 1117326; in the data active = nuclear beta-catenin stimulation mostly above about 4.2%, no sharp cut-off; inactive = mostly below about 10%; note: reference of the scale not given here). The note with it: stronger effect = higher value.
The nature of assay [2]: stimulators of insulin release from INS-1E, primary screen, cell-based, 5 mM glucose, NPC library (AID 1117329;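 active = compound raises insulin release from rat beta cells at 5 mM glucose, no numeric limit stated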; note: reference of the scale not given here). The note with it: rat INS-1E insulin secretion, at 10 µM, stronger effect = higher value.
The nature of assay [3]: growth inhibition of GSK3B-pretreated HCT116 cells – cell-based, CellTiter-Glo, 0.2 to 20 µM (AID 1117336;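 active = compounds lowering colon cancer cell viability after pretreatment blocking the GSK3B kinase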). The note with it: HCT116 viability after GSK3B inhibitor, at 20 µM, stronger effect = higher value.
The nature of assay [4]: inhibition of endothelial tube formation, primary screen, imaging, VEGF stimulated, CD31 staining, tube area, NPC library (AID 1117340;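 active = compound that reduces growth-factor-driven endothelial tube area in a mixed cell culture, no cutoff stated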). The note with it: VEGF-stimulated ADSC/ECFC co-culture, at 10 µM, stronger effect = higher value.
Assay [5] is described as follows: glucagon-like peptide 1 release enhancers, primary assay, NCI-H716 cell line, NPC library (AID 1117341;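 active = compound raises GLP1 secretion from the human gut endocrine cells, with no numeric limit stated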; note: reference of the scale not given here). The conditions noted are these: NCI-H716 cells, at 10 µM, stronger effect = higher value.
The nature of assay [6]: HCT116 colon cancer cell growth inhibition, primary screen, CellTiter-Glo luminescence, NPC library (AID 1117342;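 active = compounds that lower survival of HCT116 colon cancer cells in the luminescence readout, no numeric limit stated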). The note with it: at 20 µM (top of the series).
Assay [7] can be described thus: CellTiter-Glo luminescent readout of SW480 viability loss, NPC library primary (AID 1117343;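 active = compounds that lower viability of the colon cancer cells in the luminescence readout, with no numeric limit stated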). The conditions noted are these: CellTiter-Glo luminescence; at 20 µM (top of the series) unless noted.
Assay [8] in a line: decreased DLD-1 cellular survival, CellTiter-Glo luminescent readout, NPC compound collection, primary HTS (AID 1117346;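 active = compounds that lower survival of DLD-1 colon cancer cells in the luminescence readout, no cutoff given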). The conditions noted are these: DLD-1 viability, CellTiter-Glo luminescence; at 20 µM (top of the series).
A short description of assay [9]: growth inhibition of DIPG glioma cells, dose response, cell-based, SU-DIPG-XVII, MIPE5.0, CellTiter-Glo, qHTS (AID 1347060).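 For AC50: cells exposed to compound for 48 hours before viability readout.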 The note with it: SU-DIPG-XVII viability, CellTiter-Glo ATP luminescence.
Assay [10] is described as follows: growth inhibition of DIPG glioma cells, dose response, cell-based, SU-DIPG-XIII, MIPE4.0, CellTiter-Glo, qHTS (AID 1347061; cut-off not given, nearly all actives have AC50 up to about 37 µM;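 note: cells exposed to compound for 48 hours before readout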). The note with it: SU-DIPG-XIII viability, CellTiter-Glo ATP luminescence.
Assay [11] is described as follows: viability loss in pontine glioma line – cell-based, SU-DIPG-XXV, MIPE5.0, CellTiter-Glo, qHTS, dose response (AID 1347065).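 Note: cells exposed to compound for 48 hours before ATP readout.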 The conditions noted are these: CellTiter-Glo ATP luminescence.
The nature of assay [12]: SU-DIPG-VI glioma cell viability, MIPE4.0 library, CellTiter-Glo luminescence, qHTS (AID 1347066; cut-off not given, nearly all actives have AC50 up to about 30 µM;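 note: cells exposed to compound for 48 hours before readout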). The conditions noted are these: CellTiter-Glo ATP luminescence.
Assay [13] in a line: SU-DIPG-XXV glioma cell viability, MIPE5.0 library, qHTS (AID 1347068; cut-off not given, nearly all actives have IC50 up to about 30 µM;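 for IC50: cells exposed to compound for 48 hours before viability readout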).
Assay [14] in a line: growth inhibition of DIPG glioma cells, dose response, cell-based, JHH-DIPG-1, MIPE4.0, CellTiter-Glo, qHTS (AID 1347062; cut-off not given, nearly all actives have AC50 up to about 27 µM;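 for AC50: cells exposed to compound for two days before readout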). The conditions noted are these: JHH-DIPG-1 viability, CellTiter-Glo ATP luminescence.
Assay [15] is described as follows: sensitizers of A549 cells to miR-34 induction, primary screen, imaging, A549 dox-inducible miR-34, nuclei and caspase counts (AID 1347080;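 active = compounds whose cell count with miR-34 switched on is under 0.7 times the count with it off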). The note with it: A549 miR-34 inducible, Hoechst nuclei count, 48 h.
Assay [16] can be described thus: survival rescue of mitochondrial mutant cells in low glucose, primary screen, MELAS cybrids, Rieske KO mouse fibroblasts, CellTiter-Glo (AID 1508586;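 active = mean z-score across replicates of 1.96 or higher in either the MELAS or the Rieske mutant cell line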;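 note: z relative to plate mean and SD of compound and empty wells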).
Setting [17] is: stronger effect = lower value, cell number ratio, induced over uninduced.
[18] abbreviates: measured here: relative caspase fold change +Dox/-Dox.
Setting [19] is: measured here: total cells with miR-34 induction, stronger effect = lower value.
The mark [20] stands for this setting: measured here: total cells without miR-34 induction.
Setting [21] is: MELAS cybrid survival, CellTiter-Glo 48 h, stronger effect = higher value.
The mark [22] stands for this setting: Rieske KO mouse fibroblast survival, CellTiter-Glo 72 h.

On to `N#Cc1c(N(CC(=O)O)CC(=O)O)sc(C(=O)O)c1CC(=O)O`, for which the nuclear beta-catenin stimulation was -1.5% (inactive) in assay [1] (at 10 µM) and -0.9% in [1] (stimulation, at 2 µM). The insulin secretion stimulation in [2] is 4.8% (inactive). Besides, the viability decrease in assay [3] is -2.4% (inactive). Further, the tube area decrease in assay [4] is 0% (inactive). For the same compound, the GLP1 secretion stimulation in assay [5] was -1.7% (inactive). In addition, in assay [6], the inhibition of viability is -4% (inactive). The viability decrease (inhibition) in assay [7] is -7.1% (inactive); in assay [8], -13.8% (inactive). Besides, the outcome in assay [9], in assay [10], in assay [11], in assay [12] and in [13] was inactive.

For the compound `CCOC(=O)c1ccc(C#Cc2ccc3c(c2)C(C)(C)CCS3)nc1`, the nuclear beta-catenin stimulation in assay [1] (at 10 µM) was 6% (inactive); in assay [1] (stimulation, at 2 µM), 4.9%. The insulin secretion stimulation in [2] was -1.4% (inactive). Besides, in assay [3], the viability decrease is 91.1% (active). The tube area decrease in assay [4] was -6% (inactive). Moreover, in [5], the GLP1 secretion stimulation was -0.3% (inactive). Besides, the inhibition of viability in [6] is 98.6% (active). Besides, the viability decrease (inhibition) was 126% (active) in assay [7] and 98.1% (active) in assay [8]. In assay [9], the AC50 was 26300 nM (active). Moreover, the compound was called inactive in assay [14], in assay [12] and in assay [13]. Also, the fold change is 0.864 (inactive) in assay [15] (setting [17]) and 0.957 in assay [15] (setting [18]). Further, the cell count in assay [15] (setting [19]) was 7750; in assay [15] (setting [20]) it was 8970. For the same compound, the values for the z-score in assay [16] (setting [21]) and in [16] (setting [22]) were 0.367 (inactive) and 0.684, respectively.

With `Clc1ccc(C(Cn2ccnc2)OCc2ccc(Sc3ccccc3)cc2)c(Cl)c1` (stereo not drawn), the nuclear beta-catenin stimulation was 8.8% (inactive) in assay [1] (at 10 µM) and 0% in assay [1] (stimulation, at 2 µM). Besides, the insulin secretion stimulation in assay [2] was 6.2% (inactive). Further, the viability decrease in [3] was 110% (active). In [4], the tube area decrease is 110% (active). Further, the GLP1 secretion stimulation in assay [5] is 16% (inactive). In addition, the inhibition of viability in [6] was 112% (active). The values for the viability decrease (inhibition) in assay [7] and in assay [8] were 132% (active) and 101% (active), respectively. For the same compound, the AC50 in assay [9] is 20900 nM (active).

With `CC(=O)N[C@H]1[C@H]([C@H](O)[C@H](O)CO)OC(C(=O)O)=C[C@@H]1N=C(N)N`, the nuclear beta-catenin stimulation in assay [1] (at 10 µM) was 0.9% (inactive); in assay [1] (stimulation, at 2 µM), 0.5%. The insulin secretion stimulation in assay [2] was -2.6% (inactive). Besides, the viability decrease in [3] was -14.4% (inactive). The tube area decrease in [4] is 7.8% (inactive). The GLP1 secretion stimulation in [5] is -2.9% (inactive). Moreover, the inhibition of viability in [6] was -2.4% (inactive). The viability decrease (inhibition) in assay [7] was 19.9% (inactive); in [8], 2.95% (inactive). Further, the outcome in assay [10], in assay [14] and in assay [12] was inactive.

As to `CCOC(=O)c1c(C)n(C)c2ccc(O)cc12`, the nuclear beta-catenin stimulation is 0.7% (inactive) in assay [1] (at 10 µM) and 2.1% in assay [1] (stimulation, at 2 µM). Also, in assay [2], the insulin secretion stimulation was 0.5% (inactive). Moreover, the viability decrease in assay [3] was -5.75% (inactive). Further, the tube area decrease in [4] was -15.4% (inactive). Moreover, the GLP1 secretion stimulation in [5] was 3.6% (inactive). Also, the inhibition of viability in [6] is 0% (inactive). For the same compound, the figures for the viability decrease (inhibition) in [7] and in assay [8] were 7% (inactive) and -0.8% (inactive), respectively. The compound was classed as inactive in assay [9], in assay [14], in assay [12] and in assay [13]. For the same compound, the fold change in [15] (setting [17]) is 0.886 (inactive); in [15] (setting [18]), 0.841. Also, the cell count worked out at 7760 in [15] (setting [19]) and 8760 in [15] (setting [20]). The results for the z-score in assay [16] (setting [21]) and in assay [16] (setting [22]) were -0.277 (inactive) and 0.616, respectively.

In the case of `CC(C)C[C@H](NC(=O)[C@H](CCc1ccccc1)NC(=O)CN1CCOCC1)C(=O)N[C@@H](Cc1ccccc1)C(=O)N[C@@H](CC(C)C)C(=O)[C@@]1(C)CO1`, the nuclear beta-catenin stimulation in [1] (at 10 µM) is 106% (active); in [1] (stimulation, at 2 µM), 129%. Further, the insulin secretion stimulation in assay [2] is 6.05% (inactive). The viability decrease in assay [3] is 117% (active). In addition, the tube area decrease in assay [4] is 110% (active). Also, in assay [5], the GLP1 secretion stimulation was 5.2% (inactive). In [6], the inhibition of viability was 124% (active). Besides, the viability decrease (inhibition) is 150% (active) in assay [7] and 101% (active) in [8]. Besides, the AC50 was 14.8 nM (active) in assay [9], 18.7 nM (active) in assay [14], 5.25 nM (active) in assay [11] and 93.5 nM (active) in [12]. Further, the IC50 in assay [13] was 93.4 nM (active).
